Active and inactive are the calls of the source.
How the values were obtained:
Albumin (Bos taurus) = Albumin (Bos taurus) (UniProt P02769); assay: compounds binding labelled BSA control protein – biochemical, small-molecule microarray, Alexa647 label, 635/667 nm fluorescence, artefact control for SMM control protein annotation, profiling panel (AID 1118); conditions: BSA-A647 binding, fluorescence 635 nm, higher = more signal;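 further: score merges 667 nm emission intensity and signal-to-noise per printed compound spot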
Sequence of Albumin (Bos taurus) (P02769 whole entry, looked up): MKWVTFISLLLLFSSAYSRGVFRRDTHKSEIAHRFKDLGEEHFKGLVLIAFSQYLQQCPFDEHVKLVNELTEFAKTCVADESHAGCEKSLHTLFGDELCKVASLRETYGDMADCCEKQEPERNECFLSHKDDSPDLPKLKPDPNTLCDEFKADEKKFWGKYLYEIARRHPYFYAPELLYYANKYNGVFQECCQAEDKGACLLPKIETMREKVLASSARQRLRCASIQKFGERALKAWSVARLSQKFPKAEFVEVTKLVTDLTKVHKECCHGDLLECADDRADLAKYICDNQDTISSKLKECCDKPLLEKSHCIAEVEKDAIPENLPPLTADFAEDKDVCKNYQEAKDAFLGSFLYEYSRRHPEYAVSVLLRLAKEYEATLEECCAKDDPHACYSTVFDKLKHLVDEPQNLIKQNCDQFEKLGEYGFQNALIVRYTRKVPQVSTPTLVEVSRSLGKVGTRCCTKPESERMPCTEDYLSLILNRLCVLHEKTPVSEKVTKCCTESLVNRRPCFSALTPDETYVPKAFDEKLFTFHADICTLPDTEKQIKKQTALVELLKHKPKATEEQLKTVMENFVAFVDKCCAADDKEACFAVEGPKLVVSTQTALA

[1] = probe aXIP binding to arrayed compounds – biochemical, NeuroSMM set, 635/667 nm fluorescence, primary screen (AID 1119); conditions: small-molecule microarray, higher = more signal, called active from +8 up or from −8 down;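 further: probe is the protein aXip251-270 applied at 1 µg/mL to compound-printed slides; binding of probe to printed compounds measured as 667 nm fluorescence plus signal to noise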
[2] = probe aNOTCH3 binding on compound microarray – biochemical, small-molecule microarray, 635/667 nm fluorescence, primary screen (AID 1120); conditions: higher = more signal;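 further: probe is a biotin-tagged antibody raised against NOTCH3 rather than NOTCH3 protein; score merges spot fluorescence near 667 nm with spot signal to noise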
[3] = probe aNOTCH2 binding on compound microarray – biochemical, small-molecule microarray, 635/667 nm fluorescence, primary screen (AID 1121); conditions: higher = more signal;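 further: score merges feature fluorescence read at 667 nm with its signal to noise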
[4] = molecular target: Carbonic anhydrase 2 (Homo sapiens) (UniProt P00918); assay: compounds binding carbonic anhydrase 2 – biochemical, small-molecule microarray, Alexa647-labelled CAII, profiling panel (AID 1122); conditions: CAII-A647 binding fluorescence, higher = more signal
[5] = COS7 lysate on small-molecule microarray, probe aHis, 635 nm (AID 1123); conditions: COS7 cell lysate, fluorescence, higher = more signal;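 further: z-score combines 667nm fluorescence intensity with signal-to-noise per printed compound spot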
[6] = probe aLAP1 signal on lysate-treated microarray – cell lysate, small-molecule microarray, COS7 lysate, primary screen (AID 1124); conditions: probe aLAP1, fluorescence, higher = more signal;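 further: lysate comes from COS7 cells expressing LAP1 and is applied at 0.3 µg/mL; score merges spot fluorescence near 667 nm with signal-to-noise over triplicate slides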
Sam68 (KHDRBS1) = assay: compounds binding KHDRBS1 protein – biochemical, small-molecule microarray, 635 nm fluorescence, primary screen (AID 1125); conditions: higher = more signal;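 further: score merges 667 nm channel intensity with signal to noise over triplicate slides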
[7] = tested on: Chordin-like protein 2 (CHRDL2); assay: compounds binding chordin-like 2 – biochemical, small-molecule microarray, 635 nm fluorescence, primary screen (AID 1126); conditions: fluorescence 635 nm, higher = more signal;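 further: printed compound slides probed with Chrdl2 protein at 4 µg/mL for 1 h at 4 C; score merges 667 nm emission intensity with signal to noise over three replicate slides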
[8] = molecular target: Concanavalin-A (Canavalia ensiformis) (UniProt P02866); assay: compounds binding concanavalin A lectin – biochemical, small-molecule microarray, Alexa647 label, 635 nm, artefact control for SMM control protein annotation, primary screen (AID 1127); conditions: ConA-A647 binding fluorescence, higher = more signal;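 further: z combines 667 nm emission intensity with signal-to-noise across three replicate slides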
Sequence of Concanavalin-A (Canavalia ensiformis) (P02866 whole entry, looked up): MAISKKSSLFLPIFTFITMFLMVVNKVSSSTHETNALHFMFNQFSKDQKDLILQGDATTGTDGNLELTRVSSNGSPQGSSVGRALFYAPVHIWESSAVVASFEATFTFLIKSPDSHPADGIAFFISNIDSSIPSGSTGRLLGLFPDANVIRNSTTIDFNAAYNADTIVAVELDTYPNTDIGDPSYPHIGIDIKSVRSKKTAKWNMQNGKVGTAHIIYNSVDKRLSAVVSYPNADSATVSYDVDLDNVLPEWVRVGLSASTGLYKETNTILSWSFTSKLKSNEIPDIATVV

Structure (SMILES) | composite z-score (Albumin (Bos taurus)) | composite Z-score [1] | composite z-score [2] | composite z-score [3] | composite z-score [4] | composite z-score [5] | composite z-score [6] | composite z-score (Sam68 (KHDRBS1)) | composite z-score [7] | composite z-score [8]
CN(C)CCCNC(=O)[C@@H]1c2ccccc2C(=O)N(Cc2ccccc2)[C@H]1c1ccc(CO)cc1 | -0.688 | 0.799 (inactive) | -0.0971 | -0.205 | 0.196 | 0.662 | 1.37 | -0.0257 | -0.623 | -0.312
COC(=O)[C@@]1(Cc2ccc(OC)cc2)[C@H]2c3cc(C(=O)N4CCCC4)n(Cc4cc(F)c(F)c(F)c4)c3C[C@H]2CN1C(=O)c1ccccc1 | 1.04 | 0.188 (inactive) | 1.69 | 0.882 | 0.765 | 3.06 | 1 | 1.3 | -0.593 | 1.21
C[C@H]1CC[C@@H](C(=O)O)N[C@@H]1c1ccc(C#CCN(C)C)cc1 | -0.0169 | 0.26 (inactive) | 0.0556 | -0.149 | 0.37 | -0.144 | -0.0228 | -0.331 | 0.591 | 0.574
CN1C(=O)C2C=CC(C(O)C(c3ccccc3)c3ccccc3)N(NC(=O)OC(C)(C)C)C2C1=O (stereo not given) | 1.03 | 1.84 (inactive) | 0.687 | 0.498 | 0.793 | 3.42 | 1 | 1.33 | 0.0789 | 1.19
CC1CC/C=C\[C@H]2OC34C=CCN(Cn5nnc6ccccc65)C(=O)[C@H]3N(CCO)C(=O)[C@@H]4C2C(=O)O1 (stereo not given in full) | 1.13 | 1.12 (inactive) | -0.319 | -0.15 | 0.942 | 2.59 | 1.06 | 0.0381 | -1.62 | -0.903
O=C1[C@H]2[C@H]3[C@H](O)[C@H](O)CC(=NOCc4ccccc4)[C@H]3CC[C@H]2C(=O)N1C[C@@H]1CCCO1 | 0.5 | 0.324 (inactive) | 0.132 | -0.12 | 0.432 | 0.469 | 0.491 | 0.232 | 0.312 | 0.652
CCCCCCc1nc(CCCc2cc3c(c(CCCCCC)n2)[Si](C(C)C)(C(C)C)O[C@H]3c2ccccc2)cc2c1[Si](C(C)C)(C(C)C)O[C@H]2c1ccccc1 | -0.27 | 0.248 (inactive) | -0.0284 | -0.14 | -0.156 | -0.0088 | -0.0919 | -0.14 | -0.0538 | 0.314
CC(C)CON=C1C[C@@H](O)[C@@H](O)[C@@H]2[C@@H]3C(=O)N([C@@H](C)c4ccccc4)C(=O)[C@@H]3CC[C@H]12 | 0.663 | 0.0312 (inactive) | 0.0297 | -0.0959 | 0.378 | 0.754 | -0.0211 | 1.29 | 0.315 | 1.07
COc1ccc([Si](C)(C)[C@@H]2[C@@H](CC(=O)N3CCC[C@H]3CO)O[C@]3(C(=O)N(Cc4cccc(N5CCC5=O)c4)c4ccccc43)[C@H]2C)cc1 | 0.263 | 0.188 (inactive) | 0.239 | -0.0288 | 0.14 | 2.25 | 0.317 | 1.31 | 0.453 | 0.811
COC(=O)[C@H](C)NC(=O)[C@@H](C)CO | 0.802 | 0.292 (inactive) | -0.105 | -0.103 | 0.516 | 1.15 | 0.531 | 1.03 | 0.0899 | 0.907

Source: PubChem BioAssay
